Assay results reported in the supplement of paper PMC11732987, “Enantioselective OTUD7B fragment discovery through chemoproteomics screening and high-throughput optimisation” (Communications Chemistry, 2025).

Legend:
Assay in all cases: log2 ratio of Biotin-Ahx-Ub-VS probe labelling (fragment/DMSO); higher = less target engagement (more negative = stronger competition), active = hit call of the paper (q ≤ 0.05, log2 ratio ≤ -1)
Conditions in all cases: compound concentration: 200 uM; treatment time: 3 h
ALG13 = biological target: T1, ALG13 (UniProt Q9NP73)
T1 sequence (whole entry): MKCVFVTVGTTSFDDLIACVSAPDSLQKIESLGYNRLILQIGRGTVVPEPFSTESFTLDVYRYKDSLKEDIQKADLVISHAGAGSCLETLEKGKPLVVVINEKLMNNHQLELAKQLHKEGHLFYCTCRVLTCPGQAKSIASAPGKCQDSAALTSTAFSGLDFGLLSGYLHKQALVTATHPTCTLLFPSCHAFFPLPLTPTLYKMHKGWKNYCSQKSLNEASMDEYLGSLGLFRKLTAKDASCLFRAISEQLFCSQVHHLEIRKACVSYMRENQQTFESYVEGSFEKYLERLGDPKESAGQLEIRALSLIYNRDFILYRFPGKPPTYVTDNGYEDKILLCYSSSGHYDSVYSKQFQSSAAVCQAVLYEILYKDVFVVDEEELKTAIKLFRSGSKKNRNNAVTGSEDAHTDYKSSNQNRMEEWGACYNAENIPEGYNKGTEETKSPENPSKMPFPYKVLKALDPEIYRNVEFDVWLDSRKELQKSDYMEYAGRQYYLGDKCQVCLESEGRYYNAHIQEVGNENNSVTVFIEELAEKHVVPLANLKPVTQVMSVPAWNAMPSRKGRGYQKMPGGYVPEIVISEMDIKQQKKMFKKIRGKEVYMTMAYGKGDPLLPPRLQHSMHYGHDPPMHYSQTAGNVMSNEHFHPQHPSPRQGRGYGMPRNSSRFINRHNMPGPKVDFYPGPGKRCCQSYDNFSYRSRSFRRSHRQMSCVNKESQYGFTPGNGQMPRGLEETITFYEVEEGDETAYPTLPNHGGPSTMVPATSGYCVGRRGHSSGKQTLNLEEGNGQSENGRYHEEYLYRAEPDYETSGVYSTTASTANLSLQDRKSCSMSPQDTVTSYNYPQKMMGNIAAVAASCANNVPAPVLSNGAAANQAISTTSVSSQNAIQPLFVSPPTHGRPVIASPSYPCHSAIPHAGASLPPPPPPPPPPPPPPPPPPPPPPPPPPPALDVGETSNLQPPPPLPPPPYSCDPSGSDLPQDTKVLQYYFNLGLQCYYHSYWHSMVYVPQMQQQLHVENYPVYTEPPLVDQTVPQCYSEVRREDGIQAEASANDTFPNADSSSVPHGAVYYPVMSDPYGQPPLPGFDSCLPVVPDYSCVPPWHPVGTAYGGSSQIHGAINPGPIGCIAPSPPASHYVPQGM
Method in brief: (§1)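 The table lists average log2 ratios of fragment over vehicle, from an unpaired t-test on global-median-normalised Spectronaut label-free quantities. Proteins with ≥2 unique peptides were used. Samples were HEK293T lysate (495 µg) treated in triplicate with fragment at 200 µM or vehicle for 3 h, then with Biotin-Ahx-Ub-VS (0.5 µM final) for 1 h, with labelled DUBs NeutrAvidin-enriched and run by diaPASEF LC-MS/MS.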

ATXN3 = ATXN3 (UniProt P54252)
Sequence of ATXN3 (P54252 whole entry): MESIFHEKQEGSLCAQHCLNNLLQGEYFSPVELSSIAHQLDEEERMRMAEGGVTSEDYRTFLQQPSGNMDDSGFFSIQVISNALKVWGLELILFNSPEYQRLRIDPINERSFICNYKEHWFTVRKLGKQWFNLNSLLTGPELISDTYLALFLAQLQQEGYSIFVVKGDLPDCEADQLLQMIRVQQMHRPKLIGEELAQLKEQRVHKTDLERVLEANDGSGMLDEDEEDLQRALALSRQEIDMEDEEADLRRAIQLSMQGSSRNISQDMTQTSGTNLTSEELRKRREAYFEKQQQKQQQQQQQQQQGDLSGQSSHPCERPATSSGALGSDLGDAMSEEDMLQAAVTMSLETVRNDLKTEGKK
Method in brief: as §1

BAP1 = biological target: T2, BAP1 (UniProt Q92560)
T2 sequence (whole entry): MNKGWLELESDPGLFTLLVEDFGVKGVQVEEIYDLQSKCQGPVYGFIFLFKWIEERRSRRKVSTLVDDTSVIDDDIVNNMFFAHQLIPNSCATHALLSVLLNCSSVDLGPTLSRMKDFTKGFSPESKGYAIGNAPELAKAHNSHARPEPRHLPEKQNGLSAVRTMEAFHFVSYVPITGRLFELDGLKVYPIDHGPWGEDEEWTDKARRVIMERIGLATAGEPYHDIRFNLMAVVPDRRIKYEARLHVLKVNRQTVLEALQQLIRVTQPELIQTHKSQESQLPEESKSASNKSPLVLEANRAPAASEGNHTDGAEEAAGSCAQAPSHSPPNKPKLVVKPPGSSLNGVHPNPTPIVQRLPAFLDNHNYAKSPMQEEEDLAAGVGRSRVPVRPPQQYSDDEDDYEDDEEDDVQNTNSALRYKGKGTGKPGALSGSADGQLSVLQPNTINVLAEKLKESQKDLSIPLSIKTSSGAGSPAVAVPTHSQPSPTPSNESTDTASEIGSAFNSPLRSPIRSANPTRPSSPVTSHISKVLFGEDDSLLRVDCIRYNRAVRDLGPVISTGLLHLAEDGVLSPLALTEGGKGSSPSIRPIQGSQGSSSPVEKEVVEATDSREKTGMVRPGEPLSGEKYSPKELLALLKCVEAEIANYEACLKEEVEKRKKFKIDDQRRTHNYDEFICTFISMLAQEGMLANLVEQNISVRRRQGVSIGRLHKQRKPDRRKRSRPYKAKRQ
Method in brief: as §1

EIF3F = EIF3F (UniProt O00303)
Sequence of EIF3F (O00303 whole entry): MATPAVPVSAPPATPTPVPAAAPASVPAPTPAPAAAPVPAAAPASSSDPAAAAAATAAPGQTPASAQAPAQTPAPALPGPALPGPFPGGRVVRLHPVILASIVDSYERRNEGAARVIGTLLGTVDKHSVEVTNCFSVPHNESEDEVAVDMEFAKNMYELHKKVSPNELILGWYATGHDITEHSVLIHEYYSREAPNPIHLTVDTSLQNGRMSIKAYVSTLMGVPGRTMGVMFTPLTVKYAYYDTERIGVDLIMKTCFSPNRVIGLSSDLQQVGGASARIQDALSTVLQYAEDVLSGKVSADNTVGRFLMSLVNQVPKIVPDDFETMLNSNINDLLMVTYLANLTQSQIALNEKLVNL
Method in brief: as §1

EIF3H = EIF3H (UniProt O15372)
Sequence of EIF3H (O15372 whole entry): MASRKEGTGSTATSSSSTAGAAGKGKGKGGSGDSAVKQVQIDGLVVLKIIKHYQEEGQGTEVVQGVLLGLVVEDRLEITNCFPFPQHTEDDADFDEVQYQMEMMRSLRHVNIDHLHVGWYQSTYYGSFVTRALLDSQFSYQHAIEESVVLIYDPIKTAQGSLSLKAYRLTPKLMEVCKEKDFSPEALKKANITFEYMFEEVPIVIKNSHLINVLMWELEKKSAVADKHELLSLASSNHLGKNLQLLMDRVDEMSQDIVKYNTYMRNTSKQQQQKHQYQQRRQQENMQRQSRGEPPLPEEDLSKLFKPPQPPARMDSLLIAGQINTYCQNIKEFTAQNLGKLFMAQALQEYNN
Method in brief: as §1

FAM105A = biological target: T3, FAM105A (UniProt Q9NUU6)
T3 sequence (whole entry): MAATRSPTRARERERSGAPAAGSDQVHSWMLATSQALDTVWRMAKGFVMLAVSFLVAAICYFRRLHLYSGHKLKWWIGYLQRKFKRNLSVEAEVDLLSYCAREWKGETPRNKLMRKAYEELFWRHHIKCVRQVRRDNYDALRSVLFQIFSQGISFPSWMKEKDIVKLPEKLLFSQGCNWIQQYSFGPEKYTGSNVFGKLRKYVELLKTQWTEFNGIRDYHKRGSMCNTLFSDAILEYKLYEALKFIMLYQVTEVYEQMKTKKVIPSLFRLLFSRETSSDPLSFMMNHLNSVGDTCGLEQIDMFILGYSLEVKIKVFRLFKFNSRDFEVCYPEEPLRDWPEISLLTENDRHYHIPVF
Method in brief: as §1

OTUB1 = OTUB1 (UniProt Q96FW1)
Sequence of OTUB1 (Q96FW1 whole entry): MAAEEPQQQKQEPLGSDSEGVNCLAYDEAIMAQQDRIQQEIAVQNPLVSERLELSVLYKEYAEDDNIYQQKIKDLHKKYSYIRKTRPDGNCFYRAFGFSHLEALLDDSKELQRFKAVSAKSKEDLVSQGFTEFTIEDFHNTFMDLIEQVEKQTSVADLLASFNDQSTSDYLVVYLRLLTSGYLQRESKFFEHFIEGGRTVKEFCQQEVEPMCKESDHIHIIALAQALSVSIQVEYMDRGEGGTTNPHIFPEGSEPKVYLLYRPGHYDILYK
Method in brief: as §1

OTUD4 = biological target: T4, OTUD4 (UniProt Q01804)
T4 sequence (whole entry): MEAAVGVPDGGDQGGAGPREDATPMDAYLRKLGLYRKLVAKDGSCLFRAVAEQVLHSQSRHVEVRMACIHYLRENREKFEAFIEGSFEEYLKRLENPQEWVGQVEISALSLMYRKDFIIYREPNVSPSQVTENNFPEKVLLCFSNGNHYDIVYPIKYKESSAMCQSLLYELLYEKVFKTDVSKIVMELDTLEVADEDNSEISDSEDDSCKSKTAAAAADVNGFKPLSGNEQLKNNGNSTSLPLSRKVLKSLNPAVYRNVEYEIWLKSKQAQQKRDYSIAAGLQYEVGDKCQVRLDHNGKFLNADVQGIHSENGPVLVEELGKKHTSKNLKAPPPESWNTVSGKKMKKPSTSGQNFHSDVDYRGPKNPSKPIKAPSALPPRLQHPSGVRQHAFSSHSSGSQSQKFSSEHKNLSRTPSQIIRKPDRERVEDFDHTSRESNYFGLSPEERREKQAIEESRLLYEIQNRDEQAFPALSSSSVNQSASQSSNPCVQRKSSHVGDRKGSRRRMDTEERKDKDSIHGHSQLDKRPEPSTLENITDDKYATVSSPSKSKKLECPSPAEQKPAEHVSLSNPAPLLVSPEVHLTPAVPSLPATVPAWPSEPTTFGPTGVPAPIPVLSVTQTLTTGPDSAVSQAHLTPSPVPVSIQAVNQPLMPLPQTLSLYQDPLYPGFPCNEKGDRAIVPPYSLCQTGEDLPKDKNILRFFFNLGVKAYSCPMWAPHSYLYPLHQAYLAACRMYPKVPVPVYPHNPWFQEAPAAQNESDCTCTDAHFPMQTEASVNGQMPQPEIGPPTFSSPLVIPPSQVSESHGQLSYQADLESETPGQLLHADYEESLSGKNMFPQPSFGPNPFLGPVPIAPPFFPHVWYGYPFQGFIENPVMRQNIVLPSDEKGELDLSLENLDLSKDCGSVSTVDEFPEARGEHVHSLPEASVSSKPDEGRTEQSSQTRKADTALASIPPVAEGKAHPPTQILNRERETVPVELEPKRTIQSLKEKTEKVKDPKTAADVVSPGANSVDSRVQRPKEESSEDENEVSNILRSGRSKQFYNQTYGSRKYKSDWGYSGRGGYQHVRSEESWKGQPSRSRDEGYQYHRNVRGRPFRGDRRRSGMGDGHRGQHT
Method in brief: as §1

OTUD5 = biological target: T5, OTUD5 (UniProt Q96G74)
T5 sequence (whole entry): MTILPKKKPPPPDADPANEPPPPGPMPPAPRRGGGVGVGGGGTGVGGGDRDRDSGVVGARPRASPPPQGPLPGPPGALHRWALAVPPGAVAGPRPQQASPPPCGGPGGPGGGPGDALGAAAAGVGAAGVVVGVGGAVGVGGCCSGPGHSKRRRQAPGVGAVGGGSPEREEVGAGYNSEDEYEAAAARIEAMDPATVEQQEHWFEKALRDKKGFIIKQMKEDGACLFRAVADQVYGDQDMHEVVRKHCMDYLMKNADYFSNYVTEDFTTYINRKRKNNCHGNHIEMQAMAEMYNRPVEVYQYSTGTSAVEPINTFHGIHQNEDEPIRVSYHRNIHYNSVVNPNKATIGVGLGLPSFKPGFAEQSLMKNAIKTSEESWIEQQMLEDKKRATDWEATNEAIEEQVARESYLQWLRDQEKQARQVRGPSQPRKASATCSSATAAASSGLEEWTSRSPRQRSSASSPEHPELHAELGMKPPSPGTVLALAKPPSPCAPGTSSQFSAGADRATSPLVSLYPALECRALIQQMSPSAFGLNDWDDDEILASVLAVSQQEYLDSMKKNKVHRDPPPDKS
Method in brief: as §1

Measured: log2 ratio of Biotin-Ahx-Ub-VS probe labelling

C[C@@H](NC(=O)CCl)c1cccc(C#N)c1
active: BAP1 -2.8
inactive: ALG13 0.118 | ATXN3 -0.463 | EIF3F -0.345 | EIF3H 0.144 | FAM105A 0.148 | OTUB1 -0.229 | OTUD4 -0.372 | OTUD5 -0.284
